According to PubChem BioAssay (EPA / NIEHS):
Inconclusive results are not listed. Calls of active or inactive are those of the source. How the source made its calls: active means hit-call score of the fitted dose curve at least 0.9, where 1 is the maximum; inconclusive means response in the unintended direction; inactive means score below 0.9.

Assay: ACEA_ER_80hr: ACEA Biosciences xCELLigence Real-Time Cell Analysis on Estrogen Receptor Agonism for Proliferation (AID 2282667)
Conditions: T47D proliferation, impedance (xCELLigence), 80 h
In short: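 Real-time electrical impedance tracked growth of the human breast line T47D, with the 80 h post-dosing value used. Dosing spanned eight 1:4 steps down from a 100 uM final top concentration, run in duplicate.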

| SMILES | outcome | AC50 |
| --- | --- | --- |
| CC(C)(c1ccccc1)c1ccc(Nc2ccc(C(C)(C)c3ccccc3)cc2)cc1 | inactive | – |
| c1ccc2cnccc2c1 | inactive | – |
| CCC(C)N (configuration not stated) | inactive | – |
| CCCCC(C=O)CC (configuration not stated) | inactive | – |
| [Cl][Eu]([Cl])[Cl] | inactive | – |
| O=C1CCCCC1C1CCCCC1 (configuration not stated) | inactive | – |
| Nc1cccc(N)n1 | inactive | – |
| CC(C)(C)C1CCC(=O)CC1 | inactive | – |
| C=CC(=O)OCCCCCCOC(=O)C=C | – | 10.5 µM (active) |
| CC(C)(CO)C(O)C(=O)NCCCO (configuration not stated) | inactive | – |
| CCOC(=O)/C=C\C(=O)OCC | inactive | – |
| CCCCNS(=O)(=O)c1ccccc1 | inactive | – |
| CCCC(CC)c1ccccc1 (configuration not stated) | inactive | – |
| CC(C)c1ccc(O)c(C(C)C)c1 | inactive | – |
| CC(C)COC(=O)CC(C(=O)OCC(C)C)S(=O)(=O)O (configuration not stated) | inactive | – |
| CC(C)CCOCc1ccccc1 | inactive | – |
| C=CC(=O)OCC(C)OCC(C)OCC(C)OC(=O)C=C (configuration not stated) | inactive | – |
| CCCCCCCCCCCC(=O)N(C)CC(=O)O | inactive | – |
| CC=C(C)C(C)=O | inactive | – |

| SMILES | outcome | AC50 |
| --- | --- | --- |
| CC(C)CC(=O)OCc1ccccc1 | inactive | – |
| CCCCCCC=O | – | 10.9 µM (active) |
| O=C1CCCCCCCCCCC1 | inactive | – |
| C1CNCCN1 | inactive | – |
| O=C(O)CCC(=O)O | inactive | – |
| COC(OC)(C(=O)c1ccccc1)c1ccccc1 | inactive | – |
| CCCCC1CCC(=O)O1 (configuration not stated) | inactive | – |
| CC(=O)c1ccc(S(=O)(=O)NC(=O)NC2CCCCC2)cc1 | inactive | – |
| C=C(C)C(=O)OCC(O)COc1ccc(C(C)(C)c2ccc(OCC(O)COC(=O)C(=C)C)cc2)cc1 (configuration not stated) | inactive | – |
| CC1CC(=O)CC(C)(C)C1 (configuration not stated) | inactive | – |
| [Cl][Sc]([Cl])[Cl] | inactive | – |
| O=S(=O)(O)c1ccc(Nc2nc(Nc3ccc(C=Cc4ccc(Nc5nc(Nc6ccc(S(=O)(=O)O)cc6)nc(N(CCO)CCO)n5)cc4S(=O)(=O)O)c(S(=O)(=O)O)c3)nc(N(CCO)CCO)n2)cc1 | inactive | – |
| CC(CC=O)CC(C)(C)C (configuration not stated) | inactive | – |
| C[Si]1(C)O[Si](C)(C)O[Si](C)(C)O[Si](C)(C)O[Si](C)(C)O1 | inactive | – |
| CCCCCCCCCCCC(=O)OCC | inactive | – |
| C=C(C)C(=O)OCCOC(=O)C(=C)C | inactive | – |
| CCC1COC(=O)O1 (configuration not stated) | inactive | – |
| CCCCOC(=O)C(C)CC (configuration not stated) | inactive | – |
